PL synth Enamine: blocks phospholipid synthesis in CHO cells, Enamine compounds. ZR-82 CHO cells, pyrene fatty acid UV survival, CellTiter Blue; peroxisome-deficient CHO-K1 mutant line; plus DGAT-1, DGAT-2 and ACAT inhibitors. calls only at 10 µM. 20,000 compounds, 0.4% hits. AID 1347385;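 active = cell survival signal 2 SD away from solvent-only control wells, confirmed on one or two retests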;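 note: 3 h compound exposure then viability read about one day after UV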
* = called active by the depositor. The full list was thinned out, with hits kept by preference.

S=c1[nH]nc(-c2ccc(Cl)cc2Cl)n1/N=C/c1ccccc1Cl was read as PL synth Enamine inactive.
For O=C1Nc2ccc(Br)cc2C12NNc1ccccc1O2 (centres undefined) the results were PL synth Enamine active.
For Fc1ccc(Oc2ncnc3sc4c(c23)CCCC4)cc1 the results were PL synth Enamine inactive.
`CC(C)NC(=S)N/N=C1\CCCCC1C1CCCCC1` (centres undefined) gave PL synth Enamine active.
CC1(C)Oc2ccccc2C2CC(c3ccc(-c4ccccc4)cc3)=NN21 (centres undefined) was read as PL synth Enamine inactive.
CSc1nnc(SCc2cc([N+](=O)[O-])cc3c2OCOC3)s1 was read as PL synth Enamine inactive.
For c1ccc2cc(OCc3nc4ccccc4[nH]3)ccc2c1 the results were PL synth Enamine inactive.
For O=C1NC(Cc2c[nH]c3ccccc23)C(=O)N1Cc1nc2ccccc2s1 (centres undefined) the results were PL synth Enamine inactive.
For CCN1C(=Cc2cc(C)[n+](CCO)c(C)c2)Sc2ccccc21 the results were PL synth Enamine inactive.
Screening CN(CC1COc2ccccc2O1)C(=O)CN1C(=O)NC2(CCc3ccccc32)C1=O (centres undefined) returned PL synth Enamine inactive.
Oc1cc2c(cc1CN1CCc3sccc3C1c1cccs1)OCO2 (centres undefined) was read as PL synth Enamine inactive.
COCCN=c1scc(-c2ccc(OC(F)F)cc2)n1/N=C(\C)c1ccc2c(c1)OCO2 was read as PL synth Enamine inactive.
`O=C1C(=C2SCCS2)CCCC12CC2c1ccccc1` (centres undefined) gave PL synth Enamine inactive.
Screening Clc1ccc2nc3c(c(-c4ccccc4)c2c1)COc1ccccc1-3 returned PL synth Enamine inactive.
Screening CN(C)c1ccc(C=Nc2ccc(N=Cc3ccc(N(C)C)cc3)cc2)cc1 returned PL synth Enamine inactive.
CN=c1scc(-c2ccccc2F)n1/N=C/c1ccccc1F was read as PL synth Enamine active.
Screening NC(=S)N/N=C/c1c[nH]c2ccccc12 returned PL synth Enamine inactive.
`CN(C)P(=Nc1ccc([N+](=O)[O-])cc1Br)(N(C)C)C(C)(C)C` gave PL synth Enamine inactive.

Compound activity as filed in PubChem.
